Measurements published in PubChem BioAssay (Tox21).
Results filed as inconclusive are left out. Active and inactive are the calls of the source. Unless noted, the call rests on the fitted dose curve; in most records, active means well fitted curve in the direction sought with a large enough effect in the repeat runs; inconclusive means weak or mixed curves; inactive means no such curve, though single readings can be large; an effect the other way counts as inactive or inconclusive.

How the values were obtained:
[1] = qHTS assay to identify aromatase inhibitors - cell viability counter screen (AID 743084);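 further: cells stimulated with testosterone during compound exposure; nearly all actives have a fitted effect of over 55% in size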
[2] = target: Aryl hydrocarbon receptor (Homo sapiens) (UniProt P35869); assay: qHTS assay to identify small molecule that activate the aryl hydrocarbon receptor (AhR) signaling pathway (AID 743085);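 further: HG2L7.5c1 human HepG2 liver cells with stably integrated DRE-driven firefly reporter; series mostly up to about 70 µM; nearly all actives have a fitted effect of over 15% in size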
Chain of Aryl hydrocarbon receptor (Homo sapiens) (P35869 whole entry, looked up): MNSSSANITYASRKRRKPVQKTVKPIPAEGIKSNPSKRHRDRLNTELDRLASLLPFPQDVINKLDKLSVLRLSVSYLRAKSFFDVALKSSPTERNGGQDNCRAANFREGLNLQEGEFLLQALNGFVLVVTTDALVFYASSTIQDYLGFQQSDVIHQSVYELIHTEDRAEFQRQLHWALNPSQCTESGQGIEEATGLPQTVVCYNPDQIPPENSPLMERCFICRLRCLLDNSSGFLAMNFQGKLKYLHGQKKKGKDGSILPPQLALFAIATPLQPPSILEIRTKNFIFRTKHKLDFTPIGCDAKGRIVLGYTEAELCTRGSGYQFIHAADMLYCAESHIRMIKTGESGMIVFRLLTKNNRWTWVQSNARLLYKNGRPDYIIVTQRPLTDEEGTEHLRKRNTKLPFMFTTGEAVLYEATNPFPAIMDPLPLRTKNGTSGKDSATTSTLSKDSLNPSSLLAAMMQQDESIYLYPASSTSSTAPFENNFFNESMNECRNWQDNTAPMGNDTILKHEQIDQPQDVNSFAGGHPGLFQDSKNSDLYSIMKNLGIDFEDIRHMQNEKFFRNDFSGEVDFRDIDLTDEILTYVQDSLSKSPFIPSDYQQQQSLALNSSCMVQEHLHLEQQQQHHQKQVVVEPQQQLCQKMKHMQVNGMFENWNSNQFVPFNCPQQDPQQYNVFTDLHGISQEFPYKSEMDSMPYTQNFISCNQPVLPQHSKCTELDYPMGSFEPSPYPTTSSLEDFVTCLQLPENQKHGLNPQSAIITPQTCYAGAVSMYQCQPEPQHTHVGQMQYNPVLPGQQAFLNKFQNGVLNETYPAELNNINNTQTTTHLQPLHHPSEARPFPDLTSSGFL
How it was run: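 A multiplexed format paired cell viability (CellTiter-Fluor fluorescence) with AhR-dependent luciferase output (ONE-Glo luminescence) in the same wells of HepG2 DRE-luc cells after 24 h compound exposure at 37C.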

[3] = qHTS assay to identify small molecule that activate the aryl hydrocarbon receptor (AhR) signaling pathway - cell viability counter screen (AID 743086);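 further: HepG2 liver cells carrying the AhR DRE luciferase reporter; series mostly up to about 70 µM; nearly all actives have a fitted effect of over 45% in size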
How it was run: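 HepG2-AhR-luc (HG2L7.5c1) cells, 4000/well, were preincubated 5 h at 37C, exposed to compound in qHTS format for 24 hr at 37C, then given CellTiter-Fluor for 30 min; viability was read as fluorescence in the reporter wells.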

[4] = target: Peroxisome proliferator-activated receptor gamma (Homo sapiens) (UniProt P37231); assay: qHTS assay to identify small molecule agonists of the peroxisome proliferator-activated receptor gamma (PPARg) signaling pathway (AID 743094; active means well fitted activation curve with a large enough effect in the signal ratio in the repeat runs, not every such curve was filed as active; the % refers to the signal ratio)
Chain of Peroxisome proliferator-activated receptor gamma (Homo sapiens) (P37231 whole entry, looked up): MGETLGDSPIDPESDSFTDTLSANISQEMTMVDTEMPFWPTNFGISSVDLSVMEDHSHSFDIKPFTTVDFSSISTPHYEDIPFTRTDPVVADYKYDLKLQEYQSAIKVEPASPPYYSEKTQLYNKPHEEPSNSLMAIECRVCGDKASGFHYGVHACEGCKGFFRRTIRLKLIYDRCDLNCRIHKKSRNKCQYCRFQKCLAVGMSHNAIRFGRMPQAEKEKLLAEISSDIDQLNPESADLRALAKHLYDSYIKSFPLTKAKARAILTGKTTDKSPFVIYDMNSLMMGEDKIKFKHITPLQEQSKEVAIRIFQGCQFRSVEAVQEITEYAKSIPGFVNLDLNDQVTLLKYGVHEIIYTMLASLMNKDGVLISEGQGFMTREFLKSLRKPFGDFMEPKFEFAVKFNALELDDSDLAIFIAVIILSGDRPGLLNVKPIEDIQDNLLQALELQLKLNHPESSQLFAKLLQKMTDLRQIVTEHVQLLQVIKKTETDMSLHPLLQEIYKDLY
How it was run: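 Fluorescence-based beta-lactamase readout in HEK293H PPARg UAS-bla cells after 17 h compound exposure (37C) and 1 h B/G FRET substrate incubation at room temperature.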

[5] = qHTS assay to identify small molecule antagonists of the peroxisome proliferator-activated receptor gamma (PPARg) signaling pathway - cell viability counter screen (AID 743194); further: nearly all actives have a fitted effect of over 55% in size
How it was run: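 PPARg-UAS-bla HEK293H cells were plated, rested 5 h at 37 C, then treated with compounds plus rosiglitazone (50 nM final) for 17 h at 37 C; viability was then read by CellTiter-Glo luminescence after 30 min at room temperature.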

[6] = qHTS assay for small molecule agonists of the antioxidant response element (ARE) signaling pathway - cell viability counter screen (AID 743203; calls by dose curve; further: nearly all actives have a fitted effect of over 55% in size)
How it was run: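 Parallel cytotoxicity read-out for the ARE-bla screen: HepG2 reporter cells, 16 hrs with compounds, then CellTiter-Glo luminescence.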

[7] = qHTS assay for small molecule activators of the heat shock response signaling pathway - cell viability counter screen (AID 743209); further: nearly all actives have a fitted effect of over 50% in size
How it was run: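 To flag cytotoxic compounds, HSE-bla HeLa cells plated at 1500 cells/well were dosed for 5 h at 37 C, followed by the reporter FRET read and then CellTiter-Glo, with luminescence recorded 30 min after reagent addition.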

[8] = qHTS assay for small molecule activators of the heat shock response signaling pathway (AID 743210; active means well fitted activation curve with a large enough effect in the signal ratio in the repeat runs, with a control signal flat, not every such curve was filed as active; the % refers to the signal ratio;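 further: HeLa cells with beta-lactamase reporter driven by heat shock elements; series mostly up to about 63 µM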)
How it was run: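 Activation of heat shock element-controlled beta-lactamase expression is measured in HeLa cells by LiveBLAzer FRET fluorescence, with compound exposure lasting 5 h at 37 C and substrate loading 2.5 h at room temperature.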

[9] = qHTS assay for small molecule agonists of the antioxidant response element (ARE) signaling pathway (AID 743202; active means well fitted activation curve with a large enough effect in the signal ratio in the repeat runs, not every such curve was filed as active; the % refers to the signal ratio)
How it was run: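 Steps: seed ARE-bla HepG2 cells (2,000/well); incubate 5 h at 37 C; add compounds by pin tool; incubate 16 h at 37 C; add FRET substrate; read fluorescence after 2 h at RT.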

[10] = target: Peroxisome proliferator-activated receptor gamma (Homo sapiens) (UniProt P37231); assay: qHTS assay to identify small molecule antagonists of the peroxisome proliferator-activated receptor gamma (PPARg) signaling pathway (AID 743191; calls by dose curve; further: series mostly up to about 63 µM; nearly all actives have a fitted effect of over 30% in size)
How it was run: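 GeneBLAzer PPARg UAS-bla HEK293H cells carrying a UAS-driven beta-lactamase reporter were plated at 3000 cells/well, preincubated 5 h at 37C, then given compound for 17 h at 37C; LiveBLAzer B/G FRET substrate was read after 1 h at room temperature.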

Measured: Potency

CC(C)(C)c1cc(CCC(=O)NN)cc(C(C)(C)C)c1O
inactive: [1] | [2] | [3] | [4] | [5] | [6] | [7] | [8]

CC(C)CC(C)CC(C)CC(C)COC(=O)c1ccccc1C(=O)OCC(C)CC(C)CC(C)CC(C)C (stereo not drawn)
inactive: [1] | [2] | [3] | [4] | [5] | [6] | [7] | [8]

OCCC(F)(F)C(F)(F)C(F)(F)C(F)(F)C(F)(F)C(F)(F)C(F)(F)C(F)(F)F
inactive: [1] | [2] | [3] | [5] | [9] | [6] | [7] | [8]

CCCCCCN
inactive: [1] | [2] | [3] | [5] | [6] | [7]

COc1nccnc1NS(=O)(=O)c1ccc(N)cc1
inactive: [1] | [2] | [4] | [5] | [9] | [6] | [7] | [8]

O=S(=O)(O)CCN1CCN(CCO)CC1
inactive: [1] | [2] | [4] | [10] | [5] | [6] | [7] | [8]

CO[C@@H]1[C@@H](OC(N)=O)[C@@H](O)[C@H](Oc2ccc3c(O)c(NC(=O)c4ccc(O)c(CC=C(C)C)c4)c(=O)oc3c2C)OC1(C)C
inactive: [1] | [2] | [3] | [5] | [6] | [7] | [8]

Cc1cc(C(C)(C)C)c(O)c(C)c1CC1=NCCN1
inactive: [1] | [2] | [3] | [4] | [5] | [6] | [7] | [8]

CCOC(=O)CC(=O)c1ccccc1
inactive: [1] | [4] | [10] | [5] | [9] | [6] | [7]

O=C(O)Cc1cn(-c2ccccc2)nc1-c1ccc(Cl)cc1
inactive: [1] | [2] | [5] | [6] | [7]

O=C1c2ccccc2C(=O)N1CCl
inactive: [1] | [3] | [4] | [10] | [5] | [9] | [6] | [7] | [8]

Cc1ccc(S(=O)(=O)O)c(C)c1
inactive: [1] | [3] | [4] | [5] | [9] | [6] | [7] | [8]

COCCOC(=O)C1=C(C)NC(C)=C(C(=O)OC(C)C)C1c1cccc([N+](=O)[O-])c1 (stereo not drawn)
inactive: [1] | [3] | [4] | [5] | [6] | [7] | [8]

CCCC/C=C/C=C\C=O
inactive: [1] | [2] | [4] | [5] | [6] | [7]

CC(C)c1ccc2cc(C(C)C)ccc2c1
inactive: [1] | [3] | [4] | [5] | [9] | [6] | [7] | [8]

CCCCC(CC)COCCO (stereo not drawn)
inactive: [1] | [2] | [4] | [5] | [6] | [7] | [8]

CC(C)(C)OC(=O)c1ccc(O)cc1
inactive: [1] | [3] | [4] | [10] | [5] | [6] | [7] | [8]

C#CC(C)N(C)C(=O)Nc1ccc(Cl)cc1 (stereo not drawn)
inactive: [1] | [3] | [4] | [10] | [9] | [6] | [7]

CC1(CO)CN(c2ccccc2)NC1=O (stereo not drawn)
inactive: [1] | [3] | [5] | [6] | [7] | [8]

O=Cc1ccc(Cl)c(Cl)c1
inactive: [1] | [3] | [4] | [10] | [5] | [9] | [6] | [7] | [8]

COC(=O)[C@@H]1[C@H]2C[C@H]3c4[nH]c5ccccc5c4CCN3C[C@@H]2CC[C@@H]1O
inactive: [1] | [3] | [4] | [5] | [9] | [6] | [7] | [8]

N[C@@H](CCC(=O)Nc1ccc([N+](=O)[O-])cc1)C(=O)O
inactive: [1] | [2] | [5] | [9] | [6] | [7]

COc1cc2c(cc1OC)[C@@H]1CC(=O)[C@@H](CC(C)C)CN1CC2
inactive: [1] | [3] | [4] | [5] | [9] | [6] | [7] | [8]

O=C(NCCN1CCOCC1)c1ccc(Cl)cc1
inactive: [1] | [3] | [4] | [5] | [9] | [6] | [7] | [8]
